PubChem BioAssay
Unmarked numbers belong to inactive results.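 The calls were made as follows: active = RAM network inhibition above 8.4% in each of two replicates, 3 SD over the compound average; inconclusive = above 8.4% inhibition in only one replicate; inactive = 8.4% inhibition or less in each replicate.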

Test: RAM signaling pathway blockade in yeast – S. cerevisiae, Pdr1DBD-CYC8 efflux-inhibited sensitized strain, primary screen (AID 1298);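 also: 0% = DMSO untreated cells without growth and 100% = 10 µM 1-NA-PP1 full growth; higher means more yeast growth rescued from 5-FOA killing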
Conditions: S. cerevisiae cbk1-as DSE1-URA3 strain, 5-FOA growth OD615, 2 d; at 50 µM; hits give high values

Row | SMILES | RAM network inhibition
1 | O=C(O)CCCC(=O)Nc1c(F)c(F)c(F)c(F)c1F | -0.87%
2 | O=C1CC(NCc2ccc3c(c2)OCO3)C(=O)N1CCc1ccccc1 (stereo not given) | 0.51%
3 | O=S(=O)(NC1CCCCC1)c1ccc(Br)cc1 | 2.96%
4 | CCn1c2ccccc2c2nnc(SCC(=O)c3ccccc3)nc21 | 6.1%
5 | COc1ccccc1C1NC(=O)NC(C)=C1C(=O)Nc1cccc(C)c1C (stereo not given) | -1.38%
6 | CCOC(=O)c1[nH]c(C)c(C(=O)OCC)c1C | 4.06%
7 | Cc1ccc2c(c1)C(c1ccccc1)N(C(=O)c1ccc(Br)o1)CC(=O)N2 (stereo not given) | 2.72%
8 | CCSC1=C(C#N)C(c2ccc(F)cc2)CC(=O)N1 (stereo not given) | 2.29%
9 | O/N=C1/CCc2cccc3cccc1c23 | -0.11%
10 | COc1ccc(OCc2nnc(SCC(=O)O)n2N)cc1 | -2.27%
11 | Cc1noc(NS(=O)(=O)c2ccc(N3Cc4ccccc4C3=O)cc2)c1C | 5.3%
12 | Cc1cc(C)c(OCC(=O)Nc2cccc(NC(=O)c3ccco3)c2)c(Br)c1 | 3.46%
13 | O=C(Cn1cc2c(n1)CCCC2)Nc1ccccc1Br | 1.15%
14 | CCCC(=O)C1=C(O)C(C(=O)OC)C(C)(C)CC1=Nc1ccccc1 (stereo not given) | 2.75%
15 | O=C(CCCN1C(=O)CSc2ncccc21)N1CCN(Cc2ccccc2)CC1 | 2.55%
16 | CCOC(=O)c1c(C)c(C(=O)O)n(C)c1C | 2.91%
17 | CCOc1ccc(C2CC(c3cccc(C)c3)n3nc(N)nc3N2)cc1 (stereo not given) | 2.03%
18 | Cc1cccc(NC(=O)c2ccc(S(=O)(=O)N(C)C)cc2)c1 | 1.69%
19 | COCCCNC(=O)c1cc2c(-c3ccc(Cl)cc3)nn(C)c2s1 | 3.67%
20 | Cc1ccc(-c2nnc3n2N=C(c2ccccc2)CS3)cc1 | 2.25%

Row | SMILES | RAM network inhibition
21 | COCCOC(=O)c1[nH]c2c(c1C)C(=O)CC(c1cc(OC)ccc1OC)C2 (stereo not given) | 9.43%
22 | COc1ccc(OC)c(C2C(C(N)=O)=C(C)Nc3nc(CCCO)nn32)c1 (stereo not given) | 5.21%
23 | CCOC(=O)Nc1ccc2ncn(C)c(=O)c2c1 | 1.08%
24 | Cc1cc2c3nonc3ccc2n1-c1ccccc1 | 6.15%
25 | O=C(Nc1ccc(F)cc1)C1CCC(N2C(=O)c3ccccc3C2=O)CC1 (stereo not given) | 12.4%
26 | CCOc1ccc(-n2c(Cc3cc(=O)[nH]c(=O)[nH]3)nnc2SC(C)C(=O)OC)cc1 (stereo not given) | 3.49%
27 | Cn1cccc1Cc1nnc(SCC(=O)N2CCCCCC2)n1-c1ccc(F)cc1 | 4.48%
28 | Cc1occc1C(=O)NCc1cccs1 | -0.16%
29 | CCC(C)(C(=O)NC1CCCCC1)N(Cc1ccco1)C(=O)CC1NC(=O)NC1=O (stereo not given) | 1.8%
30 | CCCCOC(=O)Cc1c(O)c2ccccc2[nH]c1=O | -0.98%
31 | CCCC(=O)N=c1sc2cccc(F)c2n1C | 5.05%
32 | Cc1ccc(N2CCN(c3cc(C)nc4nc(C)nn34)CC2)c(C)c1 | 2.52%
33 | CC(C)CCOc1cccc(C2c3c(oc4ccccc4c3=O)C(=O)N2CCCN2CCOCC2)c1 (stereo not given) | 6.7%
34 | O=C1N=C(N2CCOCC2)SC1=C1CCCCC1 | 1.84%
35 | CCOC(=O)N1CCC(N2CC34C=CC(O3)C(C(=O)Nc3ccc(F)cc3)C4C2=O)CC1 (stereo not given) | 6.68%
36 | COC(=O)/C=C/S(=O)(=O)c1ccc(NC(C)=O)cc1 | 7.25%
37 | Cc1ccc(C)c(NC(=O)CS(=O)(=O)c2cn(C)c3ccccc23)c1 | 1.3%
38 | CCOC(=O)C1C(C)N=C2SCC(=O)N2C1c1cccc(Br)c1 (stereo not given) | 3.99%
39 | CCOc1ccc(NC(=O)c2cnc3scc(C)n3c2=O)cc1 | 8.45%
40 | COC(=O)c1ccc(N=c2sc(C(=O)OC)cc(=O)n2C)cc1 | 3.85%
